Here are results for 75 compounds from ChEMBL document CHEMBL3988442, “University of Dundee, Small-Polar-MMV Screening Library” (2021).

Experiment [1] deals with T1, Aspartate--tRNA(Asp/Asn) ligase (Mycobacterium tuberculosis (strain ATCC 25618 / H37Rv)) (UniProt P9WFW3).
T1 sequence (whole entry): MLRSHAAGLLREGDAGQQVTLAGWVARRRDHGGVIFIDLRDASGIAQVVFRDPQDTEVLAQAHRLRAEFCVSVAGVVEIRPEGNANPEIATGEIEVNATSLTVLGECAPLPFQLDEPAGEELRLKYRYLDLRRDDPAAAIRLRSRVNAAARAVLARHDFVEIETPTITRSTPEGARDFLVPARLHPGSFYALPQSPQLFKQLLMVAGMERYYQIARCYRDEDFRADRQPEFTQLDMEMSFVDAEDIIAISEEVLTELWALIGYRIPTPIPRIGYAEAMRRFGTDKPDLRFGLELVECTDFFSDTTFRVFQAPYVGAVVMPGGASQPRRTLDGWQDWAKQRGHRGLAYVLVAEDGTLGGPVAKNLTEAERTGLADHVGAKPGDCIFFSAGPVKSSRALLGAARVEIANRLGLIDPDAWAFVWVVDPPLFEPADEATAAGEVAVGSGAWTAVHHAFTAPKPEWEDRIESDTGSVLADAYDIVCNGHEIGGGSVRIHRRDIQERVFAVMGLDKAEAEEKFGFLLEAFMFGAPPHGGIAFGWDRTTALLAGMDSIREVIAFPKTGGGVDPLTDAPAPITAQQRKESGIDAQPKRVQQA
In words: Assay for Asp RNA synthetase-1 from Mycobacterium tuberculosis. The conditions noted are these: 30 µM. On the set-up: scale not given: direction of the effect not stated beside the values. The experiment is classed as functional.

The target in experiment [2] is Shiga toxin 2 (Escherichia coli O157:H7) (UniProt P09385+P09386). In words: E. coli 0.157:H7 Shiga Toxin SOP - stx2 screening assay. The experiment is classed as functional. The arrangement: scale not given: direction of the effect not stated beside the values. The conditions noted are these: 30 µM.

As for `CCC(=O)N1CCC(Cc2nccnc2Nc2ccccn2)CC1`, the Percent Effect in experiment [1] was -0.309%; in experiment [2] it was 11.3%.
On to `CC(CNC(=O)c1ccc(Cl)cc1I)N1CCCC1` (stereo not given), for which the Percent Effect in experiment [1] is -0.881%; in experiment [2], -18.5%.
For `COc1ccc(NC(=O)CNc2ccc(Br)cc2F)cc1`, in that order: 1.68% and -79.8%.
For `CCc1noc(C(C)N2CCN(c3ccc(C#N)cc3F)CC2)n1` (stereo not given), in that order: 1.23% and 8.4%.
For `Cn1cccc1C(=O)N1CCc2ncnc(C3CC3)c2CC1` the same measures were 0.574% and -1.81%.
Regarding `Cc1occc1C(=O)N1CCC2(CC1)CC(c1cccnc1)C(=O)N2C` (stereo not given), the Percent Effect is -1.22% in experiment [1] and -20.1% in experiment [2].
For `COc1ccc(OCCc2sc(C3(O)CCCNCC3)nc2C)cc1` (stereo not given), in that order: -5.55% and -52%.
For `CC(C)c1cc(NCC(C)N2CCCC2)n2nccc2n1` (stereo not given), in that order: 1.77% and -11.9%.
As for `CN1CCOC(CNCc2cccc(OCc3ccccn3)c2)C1` (stereo not given), the figures for the Percent Effect in experiment [1] and in experiment [2] were -8.22% and -16.3%, respectively.
For `N#Cc1cn(C2CC2)c(=O)n(CC(O)c2ccc(OC(F)F)cc2)c1=O` (stereo not given) the same measures were 1.23% and 14%.
As for `Cc1noc([C@@H]2C[C@H]3OCC[C@H]3N(S(=O)(=O)c3cccnc3)C2)n1`, the Percent Effect in experiment [1] is -1.34%; in experiment [2], -21.9%.
`CCc1nc(CC(=O)Nc2cnn(CC3CCCO3)c2)cs1` (stereo not given): the Percent Effect in experiment [1] was 1.86%; in experiment [2], -10.7%.
On to `CC(=O)c1cn(CCC(=O)NCCC(=O)O)c2ccccc12`, for which the Percent Effect was -4.27% in experiment [1] and -25.1% in experiment [2].
With `Cc1ccc(CN2CCC3(CC2)CC(c2cccnc2)CO3)s1` (stereo not given), the Percent Effect in experiment [1] was -2.49%; in experiment [2] it was -7.07%.
For `Cc1nn(C(C)C)c(C)c1NC(=O)c1ccccc1` the same measures were 1.73% and -4.81%.
For `Cc1nc(C)n(CC2CCCN2CC(=O)Nc2ccnn2C(C)C)n1` (stereo not given) the same measures were -1.15% and 23.4%.
For `Cc1nc(C2CCCN2Cc2nnc(C3CC3)o2)no1` (stereo not given), in that order: 1.34% and 20%.
Consider `CN(C)Cc1nnc(C2CCN(C(=O)CCc3cccs3)CC2)n1C`, for which the Percent Effect in experiment [1] was -0.948%; in experiment [2], -11.1%.
As for `CCCNC(=O)Nc1cc2c(cc1SC)OCCO2`, the Percent Effect in experiment [1] is -0.324%; in experiment [2], -0.581%.
With `O=C(CCn1cccn1)N1CCN(CC(F)F)CC1`, the Percent Effect in experiment [1] was found to be 2.16%; in experiment [2], 15.4%.
For `Cc1nonc1C(=O)N1CCCC(c2ncncc2-c2ccncc2)C1` (stereo not given) the same measures were 2.57% and 10.2%.
For `CNS(=O)(=O)c1ccc(C(=O)N2CCCC2Cc2ccccc2)o1` (stereo not given), in that order: -3.06% and 18.2%.
For `c1ccc(N2CCOC3(CCCN(c4nncs4)C3)C2)nc1` (stereo not given), in that order: 6.43% and 1.67%.
For `CCOC1COC2(CCN(S(=O)(=O)c3cccc(F)c3)CC2)C1` (stereo not given), the Percent Effect in experiment [1] is 16.4%; in experiment [2], -13%.
For `Cc1ncccc1CNCC1CCN(CC(O)c2ccccc2)CC1` (stereo not given), in that order: 0.218% and -34.9%.
For `CC(C)c1nc2c(n1C)CCN(CC(=O)Nc1ccc(Cl)cn1)C2`, in that order: 3.34% and -0.161%.
For `NC(=O)c1csc(C(=O)N2CCCCC2Cn2cccn2)c1` (stereo not given), the Percent Effect in experiment [1] is -1.92%; in experiment [2], 6.89%.
With `CS(=O)(=O)N1CC[C@H]2[C@H](C[C@@H](Cn3cncn3)N2CC2CC2)C1`, the values for the Percent Effect in experiment [1] and in experiment [2] were 10.1% and -8.81%, respectively.
For `Cc1cn2c(n1)CCC(NC(=O)CCC(F)(F)F)C2` (stereo not given), in that order: -0.225% and 5.05%.
For `O=C(NCCn1ccnc1)N1CCN(Cc2cccs2)CC1` the same measures were 0.0694% and -34.2%.
For `c1cnc(-c2cnc(N3CCSCC3)nc2C2CCCO2)cn1` (stereo not given), in that order: 6.48% and 13.6%.
`Fc1cccc(N2CCCC3(C2)CN(c2ncccn2)CCO3)c1` (stereo not given): the Percent Effect in experiment [1] is 2.81%; in experiment [2], -2.38%.
For `Cc1noc(C)c1CNCC1CCCN1c1cccnn1` (stereo not given) the same measures were 1.53% and 5.13%.
With `Cc1cccnc1CNCC1(O)CCCN(Cc2ccc(F)cc2)C1=O` (stereo not given), the figures for the Percent Effect in experiment [1] and in experiment [2] were 0.386% and 4.74%, respectively.
For `O=S1(=O)CCN(Cc2cccnc2)[C@H]2CCN(c3ncccn3)CC[C@H]21` the same measures were 1.96% and -36.2%.
On to `CN(C)C(=O)N1CCN(Cc2noc(Cc3ccccc3)n2)CC1`, for which the Percent Effect in experiment [1] turned out to be 0.542%; in experiment [2] it was 8.78%.
For `Cc1cnn(CCNCc2ccccc2C#N)c1` the same measures were -1.14% and 12.5%.
For `CCOC(=O)CN1CCC2(CC1)CC(=O)c1ccc(OC)cc1O2` the same measures were -2.78% and 10.6%.
Turning to `Cc1noc(C)c1C(=O)NCC(c1ccc(F)cc1)N(C)C` (stereo not given), the values for the Percent Effect in experiment [1] and in experiment [2] were 1.51% and 16%, respectively.
Consider `CCS(=O)(=O)N1C[C@H]2C[C@H](C(=O)N(C)C)[C@@H](C1)O2`, for which the values for the Percent Effect in experiment [1] and in experiment [2] were 3.87% and -5.91%, respectively.
For `O=C(Cc1ccc(-n2cccn2)cc1)N1CCCC(n2cccn2)C1` (stereo not given) the same measures were -2.94% and -22.3%.
For `O=C(Cn1cc(-c2ccccc2)ncc1=O)Nc1ccncc1`, in that order: 1.91% and -0.041%.
For `CCOc1ccc(CC(CNC(=O)c2ccoc2)C(N)=O)cc1` (stereo not given), in that order: -3.95% and -12.5%.
Regarding `Cc1cccc(CN2CCC3(CCCN(C(=O)c4ccsc4)C3)C2=O)n1` (stereo not given), the Percent Effect in experiment [1] was -2.4%; in experiment [2] it was -10.9%.
As to `CCOc1ccc2[nH]c(=O)c(CN3CCC(O)CC3)cc2c1`, the Percent Effect in experiment [1] is -6.3%; in experiment [2] it was -8.86%.
Consider `CC(C)Nc1ncnc2c1CCN(C(=O)c1ccncc1F)CC2`, for which the Percent Effect in experiment [1] was -1.6%; in experiment [2], -6.39%.
With `O=C1CC(NCc2ccncc2)CN1Cc1cccc(F)c1` (stereo not given), the Percent Effect is 2.73% in experiment [1] and -1.08% in experiment [2].
For `CN(C(=O)Cn1nc(-c2ccc(F)cc2)ccc1=O)C1CCS(=O)(=O)C1` (stereo not given), in that order: 3.06% and 1.8%.
For `Cc1c[nH]nc1C1CCCCN1C(=O)Cn1cc(Cl)cn1` (stereo not given), in that order: 4.25% and 10.4%.
As for `CC(C(=O)N1CCCN(Cc2ccc(C#N)cc2)CC1)n1ccnc1` (stereo not given), the figures for the Percent Effect in experiment [1] and in experiment [2] were -0.834% and 29.9%, respectively.
With `Cn1cnnc1C1CCCN(C(=O)NCc2ccc3c(c2)OCO3)C1` (stereo not given), the Percent Effect in experiment [1] was -2.83%; in experiment [2], 7.83%.
For `COCCNC(=O)[C@H]1C[C@@H]2CCN(c3nncs3)C[C@H]2O1`, in that order: 1.82% and -18.8%.
Consider `CN(C)C(=O)N1CCN(C(=O)C(c2ccccc2F)N(C)C)CC1` (stereo not given), for which the figures for the Percent Effect in experiment [1] and in experiment [2] were 0.752% and -3.65%, respectively.
For `CC(CNC(=O)Nc1ccc(N(C)C)nc1)Cn1cccn1` (stereo not given), in that order: 5.91% and -40.9%.
For `O=C(NCCCn1cncn1)N1CCCC(N2CCCC2)C1` (stereo not given), in that order: 3.5% and 0.153%.
Regarding `Cc1noc(C(C)C)c1C(=O)NCCN1CCCCCC1=O`, the Percent Effect in experiment [1] was 2.13%; in experiment [2] it was -4.24%.
Consider `COc1cccc(OCC2CCCN(C3CCN(C(C)=O)CC3)C2)c1` (stereo not given), for which the Percent Effect is 4.72% in experiment [1] and -0.97% in experiment [2].
For `COc1ccc(C(N)c2cccc(S(C)(=O)=O)c2)cc1` (stereo not given) the same measures were -2.54% and -7.65%.
For `Cc1ccccc1CSc1nc(N)cc(N2CCOC(C(N)=O)C2)n1` (stereo not given) the same measures were 3.12% and -13.5%.
Regarding `CC(C)c1nnc2n1CCN(CCCS(=O)(=O)c1ccccc1)C2`, the Percent Effect was -5.16% in experiment [1] and -15.3% in experiment [2].
For `O=C1COC2(COCCN(Cc3cccnc3)C2)CN1c1ccoc1` (stereo not given), in that order: 9.69% and -7.3%.
In the case of `CN1CCN(CC2CC2)C(=O)c2cnc(N3CCCCC3)nc21`, the Percent Effect in experiment [1] was 3.69%; in experiment [2] it was -8.64%.
For `COc1cccc(C2CCCN2Cc2nc3c(cnn3C)c(=O)[nH]2)c1` (stereo not given), in that order: -4.03% and -6.96%.
For the compound `O=C(C1CCC1)N1CCN(c2snc3ccccc23)CC1`, the figures for the Percent Effect in experiment [1] and in experiment [2] were 2.29% and 10.4%, respectively.
For `CCN(C(=O)COC)C(c1cccnc1)c1cc(C)cc(C)c1` (stereo not given) the same measures were 1.28% and -51.4%.
In the case of `CCc1nc(CN(C)C2CCN(Cc3ccc(C#N)cc3F)C2)no1` (stereo not given), the Percent Effect is -1.38% in experiment [1] and 20.3% in experiment [2].
For `O=C(c1cccn1Cc1cccs1)N1CCN(C2CC2)CC1` the same measures were -1.4% and -1.86%.
Turning to `Cc1ccoc1C(=O)N1CC[C@H]2OCC[C@@]2(COCc2ccncc2)C1`, the Percent Effect was 3.13% in experiment [1] and -14.8% in experiment [2].
For `CC(CC#N)NC(=O)c1cc(Br)c2c(c1)OCCO2` (stereo not given) the same measures were -8.16% and -5.44%.
For `CSc1ccsc1C(=O)N1CCN(CC(C)(C)O)CC1` the same measures were 2.72% and -13.5%.
As to `COc1ccc(CN(C)Cc2nc3c(cnn3C)c(=O)[nH]2)cc1OC`, the Percent Effect is -3.27% in experiment [1] and -8.89% in experiment [2].
Turning to `CN1C(=O)C[C@@H]2[C@@H]1CCN2S(=O)(=O)Cc1ccccc1`, the Percent Effect was -2.58% in experiment [1] and -4.62% in experiment [2].
For `CS(=O)(=O)c1ccc(CNC(=O)N2CCC(C(N)=O)C2)cc1` (stereo not given) the same measures were -1.49% and -11.7%.
With `O=C(c1cnccn1)N1CCN(Cc2csc(-c3ccccc3)n2)CC1`, the Percent Effect in experiment [1] came out at 1.34%; in experiment [2], 26.4%.
Turning to `COc1ccccc1OCC(=O)NS(=O)(=O)c1cc(F)ccc1F`, the Percent Effect in experiment [1] was 0.145%; in experiment [2], -7.87%.
